Source: PubChem BioAssay AID1851 (National Center for Advancing Translational Sciences (NCATS), 2009)
About 5,800 (36%) of roughly 16,000 compounds were called active. About 23% were inconclusive and are not listed. Calls come from the whole dose curve; as a rule, active = well fitted curve in the direction sought with a large enough effect; inconclusive = small, poorly fitted or top-dose-only effect, or effect the other way; inactive = no such curve, though single readings can be large or run the other way. The list shows a part of the results.

target: Cytochrome P450 2C19 (Homo sapiens) (UniProt P33261); test: Cytochrome panel assay with activity outcomes; conditions: recombinant CYP, pro-luciferin dealkylation, luminescence, p450-cyp2c19; series mostly up to 57.1 µM
Sequence (P33261 whole entry, looked up): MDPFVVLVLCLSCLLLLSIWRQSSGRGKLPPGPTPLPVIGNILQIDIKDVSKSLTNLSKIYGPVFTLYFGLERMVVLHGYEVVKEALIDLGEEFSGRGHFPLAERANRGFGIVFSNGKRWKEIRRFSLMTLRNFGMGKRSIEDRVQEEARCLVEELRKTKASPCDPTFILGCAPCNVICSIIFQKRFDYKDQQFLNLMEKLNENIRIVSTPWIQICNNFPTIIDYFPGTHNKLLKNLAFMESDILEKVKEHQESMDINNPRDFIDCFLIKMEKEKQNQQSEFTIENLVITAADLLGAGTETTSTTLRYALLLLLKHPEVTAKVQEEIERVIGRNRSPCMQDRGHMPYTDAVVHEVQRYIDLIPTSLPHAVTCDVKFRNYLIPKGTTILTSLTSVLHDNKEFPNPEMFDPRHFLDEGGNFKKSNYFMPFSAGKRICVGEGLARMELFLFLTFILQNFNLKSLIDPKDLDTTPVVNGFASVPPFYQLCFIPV
% is set by controls: 0 for no effect and ±100 for the full control effect.

| SMILES | activity, negative = inhibition | AC50 |
| --- | --- | --- |
| COc1ccc(CNc2ncncc2-c2ccccc2C)c(OC)c1 |  | 1.58 µM (active) |
| CCN(CC)S(=O)(=O)c1cc(C(=O)Nc2ccncc2)ccc1Cl |  | 0.01 µM (active) |
| O=C(OCCN1CCCCC1)c1c[nH]c2ccccc12 |  | inactive |
| O=C(CSC1CC(=O)N(CC(c2ccccc2)c2ccccc2)C1=O)Nc1ccc(Cl)cc1 (centres undefined) |  | 1.58 µM (active) |
| CCN(CC)S(=O)(=O)c1cc(C(=O)OC)ccc1Cl |  | 11.2 µM (active) |
| O=C(c1ccco1)N1CCC2(CC1)CCN(c1ccccc1)CC2 |  | inactive |
| CCCOc1ccccc1C1CC(=O)NC(C)=C1C(=O)OCC(C)C (centres undefined) |  | 1.41 µM (active) |
| Cn1ncc(C#N)c1/N=C/N1CCCCCC1 |  | 14.1 µM (active) |
| O=C(O)COc1c(Cl)cc(Cl)c2cccnc12 | 26% [at 11.4 µM] (inactive) |  |
| O=C(NCc1cccnc1)c1sc2cc(Cl)ccc2c1Cl |  | 2 µM (active) |
| Cc1cc(C)c(C#N)c(SCS(=O)c2ccc(C(C)(C)C)cc2)n1 (centres undefined) |  | 3.16 µM (active) |
| O=C(Nc1ccccc1)c1ccccc1CC[N+](=O)[O-] |  | 17.8 µM (active) |
| CCOC(=O)C[n+]1c(C)sc2ccc(OC)cc21 |  | 5.01 µM (active) |
| CCOC(=O)CNC(=O)c1cccnc1 |  | inactive |
| c1ccc2cc(NCNc3ccc4ccccc4c3)ccc2c1 |  | 2.51 µM (active) |
| COc1cccc(-c2nc(NC3CCNCC3)c3ccccc3n2)c1 |  | inactive |
| CC(=O)OC[C@@H]1O[C@H](C/C=N\OC[C@@H](O)COCc2ccco2)C=C[C@@H]1OC(C)=O | 14.8% [at 11.4 µM] (inactive) |  |
| OCCN(CCO)c1ncnc2nc[nH]c12 | -23.9% [at 11.4 µM] (inactive) |  |
| O=C(C1CCN(S(=O)(=O)c2cccc3nsnc23)CC1)N1CCc2ccccc21 |  | 14.1 µM (active) |
| Cn1c(=O)[nH]c(=O)c2c1nc(NCCCO)n2CCCc1ccccc1 |  | inactive |
| CC(C)(C)S(=O)(=O)c1cnc2c(-c3ccc(F)cc3)cnn2c1N |  | 11.2 µM (active) |
| FC(F)(F)c1cc(CN2CC3(CCNCC3)C2)cc(C(F)(F)F)c1 |  | inactive |
| O=C(NC1CCN(Cc2ccccc2)CC1)c1ccc(I)cc1 |  | 15.8 µM (active) |
| O=C(Nc1ccc(Cl)c(C(F)(F)F)c1)C1CCCN(S(=O)(=O)c2cnc[nH]2)C1 (centres undefined) |  | 0.562 µM (active) |
| CN(C)CCOC(=O)[C@@H](c1ccccc1)C1(O)CCCC1 | -33.7% [at 25.6 µM] (inactive) |  |

| SMILES | activity, negative = inhibition | AC50 |
| --- | --- | --- |
| O=C(CS(=O)c1cccc(C(F)(F)F)c1)Nc1ccccc1Cl (centres undefined) |  | 2.82 µM (active) |
| CCOc1ccc(C2C(C(=O)O)c3ccccc3C(=O)N2CCN2CCOCC2)cc1 (centres undefined) |  | inactive |
| O=c1c(-c2ccc(Cl)cc2)nc2cnc(N3CCOCC3)nc2n1CCc1ccccc1 |  | inactive |
| O=C(Nc1ccccc1)N1CCC2(CC1)CCN(C(=O)c1cnccn1)CC2 |  | inactive |
| CC(C)(C)c1cccc(Oc2nn[nH]n2)c1 |  | 7.94 µM (active) |
| CC(CC(=O)O)CC(=O)Nc1ccc(S(N)(=O)=O)cc1 (centres undefined) |  | inactive |
| CC[C@H](CN(C)C)C(=O)c1ccco1 | 8.39% [at 11.4 µM] (inactive) |  |
| C[C@H](NCCc1ccc(O)cc1)[C@@H](O)c1ccc(O)cc1 |  | inactive |
| CN1CCN(CC(=O)N2c3ccccc3C(=O)Nc3cccnc32)CC1 |  | inactive |
| O=c1c(-c2cc(F)cc(F)c2)nc2cncnc2n1C1CC1 |  | inactive |
| CC(=O)N1CCC2(CC1)CCN(C(=O)Nc1cccc(F)c1)CC2 |  | inactive |
| CCn1cc(C(=O)O)c(=O)c2cnc(N3CCNCC3)nc21 |  | inactive |
| COc1cc(C2SCCCCCCCCCCSC(c3ccc(O)c(OC)c3)SCCCCCCCCCCS2)ccc1O (centres undefined) | 20.3% [at 11.4 µM] (inactive) |  |
| c1ccc(CNc2ccnc(-c3ccc4c(c3)OCO4)n2)cc1 |  | 2 µM (active) |
| Cc1c(NC(C)C)c(=O)n(-c2ccccc2)n1C |  | inactive |
| O=C(c1cccc(F)c1)N1CCC2(CC1)CCN(C(c1ccccc1)c1ccccc1)CC2 |  | inactive |
| CC[C@@H]1OC(=O)[C@H](C)[C@H](O[C@@H]2C[C@](C)(OC)[C@H](O)[C@H](C)O2)[C@H](C)[C@H](O[C@@H]2O[C@@H](C)C[C@@H](N(C)C)[C@@H]2O)[C@](C)(O)C[C@H](C)C(=O)[C@H](C)[C@H](O)[C@]1(C)O |  | inactive |
| CCOC(=O)C1(S(=O)(=O)c2ccccc2)CCN(Cc2ccccc2)CC1 |  | 2.51 µM (active) |
| CC[C@]1(C)CC(=O)NC1=O |  | inactive |
| CN(C)CCCNc1ncnc2nc[nH]c12 | 19.7% [at 11.4 µM] (inactive) |  |
| CC1CCC(NC(=O)CC(C)(C)Cc2nc3ccccc3c(=O)[nH]2)CC1 (centres undefined) |  | 6.31 µM (active) |
| Cc1ccc(C(=O)N2CCN(C3c4cccc5cccc(c45)C3NS(=O)(=O)c3ccccc3)CC2)cc1 (centres undefined) |  | 3.16 µM (active) |
| Cn1cnc2c(NC3CCCC3)ncnc21 |  | inactive |
| CCN(CC)CCN1c2ccccc2Sc2ccc3ccccc3c21 |  | 1 µM (active) |
| c1ccc(Nc2ncncc2-c2ccc3c(c2)OCO3)cc1 |  | 0.251 µM (active) |

| SMILES | activity, negative = inhibition | AC50 |
| --- | --- | --- |
| C[C@@]1(C(=O)O)NCCc2cc(O)c(O)cc21 |  | inactive |
| Cc1cccc(NC(=O)CSc2nc(-c3ccccc3)c(C#N)c(=O)[nH]2)c1C |  | 14.1 µM (active) |
| CCCCCCCCC(=O)N/N=C/c1ccccn1 |  | 5.01 µM (active) |
| O=S(=O)(NCc1cc(-c2ccc(Cl)cc2)no1)c1ccc(Cl)cc1 |  | 1.58 µM (active) |
| Cc1cn2c(-c3ccncc3)nnc2s1 |  | inactive |
| Cc1nn2c3c(cnc2c1-c1ccccc1)C(=O)CC(c1ccccc1)C3 (centres undefined) |  | 7.08 µM (active) |
| O=C1CCCc2ccccc2N1Cc1cccc(Cl)c1 |  | 0.501 µM (active) |
| CC1CN(C(=O)CN2C(=O)NC3(CCCCCC3)C2=O)CC(C)O1 (centres undefined) |  | inactive |
| COc1ccc2cc3cc(C(=O)NCCN4CCN(c5ccccc5F)CC4)oc3nc2c1 |  | 28.2 µM (active) |
| NS(=O)(=O)c1cc(C(=O)O)cc(N2CCCC2)c1Oc1ccccc1 |  | inactive |
| CCCNC(=O)CC(NS(=O)(=O)c1ccc(Cl)cc1)c1ccco1 (centres undefined) |  | 1 µM (active) |
| c1ccc(-c2c3ccccc3nc3[nH]c4ccccc4c23)cc1 |  | 10 µM (active) |
| Cc1ccc2c(c1)N(CCC(=O)NCC1CCCO1)C(=O)CO2 (centres undefined) |  | inactive |
| COc1ccc2[nH]cc(CCNc3ncnc4ccc(-c5ccccc5CN(C)C)cc34)c2c1 |  | inactive |
| CCCCCCCCCCCCCC(=O)O[C@H](CC(=O)O)C[N+](C)(C)C |  | inactive |
| Nc1nc2c(nc(Br)n2[C@@H]2O[C@H]3COP(=O)(O)O[C@@H]3[C@H]2O)c(=O)[nH]1 |  | inactive |
| Cn1c(=O)c(-c2ccc(Cl)cc2)nc2cnc(N3CCOCC3)nc21 |  | inactive |
| Cc1ccc(C2Nc3ccccc3C(=O)N2Cc2ccco2)cc1 (centres undefined) |  | 2.82 µM (active) |
| COc1ccc(-n2c(=O)c(-c3cn(C)c4ccccc34)nc3cnc(N4CCNCC4)nc32)cc1 |  | inactive |
| CCSc1nc2nc(C)cc(C)n2n1 |  | inactive |
| O=C(Nc1nc(-c2ccccc2)cs1)c1ccc(Br)o1 |  | 14.1 µM (active) |
| Cc1nn(S(=O)(=O)c2cccs2)c(C)c1Sc1ccc([N+](=O)[O-])cc1 |  | 0.562 µM (active) |
| CC(C)(C)C(=O)NNC(=O)CCCOc1ccc(Cl)cc1Cl |  | 11.2 µM (active) |
| O=C(O)C[C@@H]1CCCc2ccccc2[C@H]1O |  | inactive |
| Cc1cc(C2C(C#N)=C(N)Oc3n[nH]c(C)c32)c(C)s1 (centres undefined) |  | 11.2 µM (active) |

| SMILES | activity, negative = inhibition | AC50 |
| --- | --- | --- |
| CCOC(=O)c1c(NC(=O)/C=C/c2ccc3c(c2)OCO3)sc(C)c1CC |  | 5.01 µM (active) |
| COc1ccc(/C=N\NC(=O)C2C(=O)NCC2c2ccccc2)cc1O (centres undefined) |  | inactive |
| CC(C)(C)NS(=O)(=O)c1ccc(NC(=O)c2cc(-c3ccccc3)nc3ccccc23)cc1 |  | 2.82 µM (active) |
| CC(C)C(=O)NCCc1nc2ccccc2n1CCCOc1ccc(Cl)cc1 |  | 2 µM (active) |
| CCc1nnc(NC(=O)C2Cc3ccccc3CN2S(=O)(=O)c2ccc(C)cc2)s1 (centres undefined) |  | 0.631 µM (active) |
| COc1ccc(Sc2ccc(NC(=O)c3ccccc3Cl)cc2C#N)cc1 |  | 2.82 µM (active) |
| C=C(C)C1Cc2nc(N)nc(C)c2C1 (centres undefined) |  | inactive |
| CCN(CC)CCC(=O)Nc1ccc2c(c1)N(C(=O)CN(CC)CC)c1ccccc1CC2 |  | inactive |
| CN(C)CC[C@@H](c1ccccc1)c1ccccn1 |  | inactive |
| COc1cc2nc(N3CC=[N+](C(=O)c4ccco4)CC3)nc(N)c2cc1OC |  | inactive |
| CNC[C@H](O)[C@H](O)[C@H](O)[C@H](O)CO |  | inactive |
| O=C(c1cc(C(F)(F)F)cc(C(F)(F)F)c1)N1CCC2(CC1)CCN(c1ccncc1)CC2 |  | inactive |
| NC(=O)CNC(=O)[C@@H]1CC2(CC(c3cccc([N+](=O)[O-])c3)=NO2)CN1C(=O)c1ccccc1 (some centres undefined) |  | inactive |
| O=C(N/N=C/c1c[nH]c2ccccc12)c1ccn(Cc2ccc(Cl)cc2Cl)n1 |  | 2 µM (active) |
| COc1cc(C(=O)OC(C)C(=O)Nc2ccc3c(c2)OCO3)ccc1OCc1c(C)noc1C (centres undefined) |  | 14.1 µM (active) |
| Cc1nc2cnc(N(C)C)nc2n(CCC#N)c1=O |  | inactive |
| Cc1ccc2cc3cc(C(=O)N4CCCCC4C)oc3nc2c1 (centres undefined) |  | 14.1 µM (active) |
| O=C(c1cccc(F)c1)N1CCC2(CCCN(Cc3ccccc3)C2)CC1 |  | inactive |
| O=C(c1ccccc1NS(=O)(=O)c1cccc([N+](=O)[O-])c1)N1CCOCC1 |  | inactive |
| CS(=O)(=O)N1N=C(c2ccc(Br)cc2)CC1c1ccc2c(c1)OCO2 (centres undefined) |  | 0.178 µM (active) |
| COc1ccc(CNc2ccnc(-c3ccccc3Cl)n2)c(OC)c1 |  | 1.26 µM (active) |
| Cc1ccc(S(=O)(=O)Oc2cc(N)c3c(n2)CCC3)cc1 |  | 1 µM (active) |
| Cc1cccc(OC(=O)CN2C(=O)C3C4CCC(C4)C3C2=O)c1C (centres undefined) |  | 3.98 µM (active) |
| CN1CCc2c(c3c(n2C)CCN(C)[C@H]3c2ccccc2F)[C@@H]1c1ccccc1F |  | inactive |
